D2 antag: antagonists of human D2 dopamine receptor; P14416; HEK293 TREx D2 cells, calcium flux, dopamine EC80; inhibition, % at 10 µM; 2% of 340,000 active; in the data active = inhibition above about 30%; inactive = below that, where a call was filed; note: 0% is about no effect
Target sequence (P14416 whole entry, looked up): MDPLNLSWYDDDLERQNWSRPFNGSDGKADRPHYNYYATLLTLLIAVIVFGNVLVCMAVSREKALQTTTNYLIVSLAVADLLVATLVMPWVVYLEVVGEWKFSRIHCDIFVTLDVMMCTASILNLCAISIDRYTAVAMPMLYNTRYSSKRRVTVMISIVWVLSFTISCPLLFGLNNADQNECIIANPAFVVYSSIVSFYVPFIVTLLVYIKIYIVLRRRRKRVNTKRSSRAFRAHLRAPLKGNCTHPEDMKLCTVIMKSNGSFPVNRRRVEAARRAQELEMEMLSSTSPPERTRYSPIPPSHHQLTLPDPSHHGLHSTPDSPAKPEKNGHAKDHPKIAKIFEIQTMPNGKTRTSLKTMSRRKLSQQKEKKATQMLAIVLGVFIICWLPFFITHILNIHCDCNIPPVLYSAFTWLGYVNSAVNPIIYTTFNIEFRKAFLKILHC
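Compounds are added to dye-loaded, induced HEK293 T-REx cells coupled to calcium release via D2; after a 3 min kinetic read an EC80 dopamine stimulus is given and fluorescence is recorded for 3 more min.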
D2 PAM-1: human D2 receptor positive allosteric modulation. P14416. DiscoveRx D2 beta-arrestin cells, luminescence, 90 min; 100% = 57 uM dopamine signal. potentiation, % (test concentration not listed). 0.23% of 360,000 active; in the data active = potentiation above about 50%; inconclusive = mostly about 30% to 49%
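PathHunter D2 cells, attached overnight at 37 deg C, received compound in DMSO plus dopamine at EC20 (50 nM final) for 90 min at 37 deg C. Beta-arrestin recruitment was read as luminescence after 1 h with detection reagent at ambient temperature.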
D2 ag-1: D2 dopamine receptor (human) agonism. P14416. HEK293 T-REx D2 cells, calcium flux agonist mode. activation, % at 2 µM. 0.53% of 340,000 active. AID 485358;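 active = activation over 3 SD above normal in the single-dose calcium agonist read, cut at about 30% in these data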; note: 0% is about no effect
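Agonism scored from kinetic calcium signal (1 read/sec, 180 s) following compound pin transfer, after a 10 s baseline. Cells: HEK293 Trex line expressing inducible D2 receptor coupled to calcium, dye-loaded after overnight culture at 30 C.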
D2 PAM-2: D2 dopamine receptor (human) potentiation; P14416; HEK293 T-REx D2, calcium flux, EC20 dopamine potentiation; potentiation, % at 10 µM; 0.34% of 340,000 active; AID 485347;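 active = potentiation over 3 SD above the plate norm, cut at about 30% in these data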; note: 0% is about no effect
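Calcium flux readout, no-wash dye, 1 read/s. Inducible HEK293 Trex D2 line, overnight 30 C. Compound alone 180 s (agonist flags), then EC20 dopamine, another 180 s to score potentiation.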
D2 ag-2: activates the human D2 dopamine receptor; P14416; DiscoveRx PathHunter D2 beta-arrestin, luminescence, 90 min; 100% = 57 uM dopamine signal; activation, % (no concentration beside the values); 0.084% of 360,000 active; in the data active = activation above about 40%; inconclusive = between about 15% and that limit
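DiscoveRx PathHunter D2 beta-arrestin cells (2,100/well) attached overnight, then compound-stimulated 90 min at 37 C in HBSS/10 mM HEPES/0.1% Tween-20 buffer; beta-galactosidase complementation read by luminescence after 1 h at ambient temperature. Dopamine 57 uM final (EC100) as control.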
D3 ag: D3 receptor agonism confirmed, beta-arrestin readout; shares compounds with D2 ag-1; Potency, µM (highest dose often 76.9 µM), without a hit: at the top dose activation, actives largely listed as activators; 4% of 2,300 active; AID 720506; DiscoveRx D3 beta-arrestin cells, luminescence, 90 min;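 note: potency is the fitted concentration of half-maximal effect; 100% = dopamine control response; nearly all actives have a fitted effect of over 70% in size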
D2 ag-3: counter-screen for D3 agonists: human D2 dopamine receptor agonism | shares compounds with D2 ag-1 | DiscoveRx PathHunter D2 beta-arrestin, luminescence, 90 min; response scale: percent relative to full dopamine signal | Potency, µM (doses to about 76.9 µM), for the others: top-dose activation, most hits filed as activators | 5.9% of 2,300 active | AID 720507; note: potency is the fitted concentration of half-maximal effect; % of control where 0% means no effect; nearly all actives have a fitted effect of over 70% in size
* = called active by the depositor; ? = inconclusive; . = not tested or not shown. Shown are actives, neighbours in structure and some others; about 2.4% of the full set was active somewhere. Unless noted, calls come from the whole dose curve; as a rule, active = well fitted activation curve with a large enough effect; inconclusive = small, poorly fitted or top-dose-only effect; inactive = flat fitted curve, though single readings scatter.

SMILES | D2 antag | D2 PAM-1 | D2 ag-1 | D2 PAM-2 | D2 ag-2 | D3 ag | D2 ag-3
C[C@H](NC(=O)[C@H](Cc1ccccc1)NC(=O)c1cc2cc(Cl)ccc2n1C)C(=O)O | -18 | -18 | 3 | 18 | 2 | . | .
Cn1cc(CNCc2ccc(-n3cccn3)cc2)c(-c2ccccc2F)n1 | 44* | -10 | 46* | -22 | ? | 27% | ?
COc1cccc2c1cc1c(=O)n(CC(=O)N3CCCCC3)nc(C)n12 | . | . | 5 | 1 | . | . | .
CCn1c(CCNS(=O)(=O)c2ccccc2Br)nnc1SC | -22 | -6 | 1 | -3 | -1 | . | .
COc1ccc2cc3cc(C(=O)NCCN4CCc5ccccc5C4)sc3nc2c1 | 19 | -13 | 72* | -28 | 3 | -8% | ?
O=C(NC1(Cc2ccccc2)CCN(CCc2cccs2)C1=O)c1ccccc1 (stereo unspecified) | 0 | -4 | 0 | 10 | 4 | -11% | -4%
O=C(CCN1C(=O)c2ccccc2S1(=O)=O)N1CCN(c2ccccc2)CC1 | 11 | -28 | 0 | -6 | 4 | . | .
COc1ccccc1-c1c(C)nn2c(N3CCN(c4cccc(Cl)c4)CC3)cc(C)nc12 | . | . | 0 | -19 | . | . | .
NC(=O)c1ccc(NC(=O)CN2CCN(c3ccccc3)CC2)cc1 | 63* | -15 | 72* | -22 | 15 | ? | ?
O=C(COc1cccc(F)c1)NNC(=O)Cc1ccc(S(=O)(=O)N2CCOCC2)s1 | -29 | -3 | 0 | 10 | 13 | 0% | -2%
COc1ccc(/C(N)=N/OC(=O)c2ccc([N+](=O)[O-])c(C)c2)cc1OC | -11 | -5 | 0 | -4 | 2 | . | .
COC(=O)c1[nH]c2cc(OC)ccc2c1NC(=O)CCN1CCN(c2cccc(C)c2C)CC1 | 57* | -11 | 1 | -8 | -1 | 8% | -1%
O=C(C[n+]1ccccc1)N/N=C/c1cccc(Cl)c1Cl | -11 | -7 | 1 | 8 | -7 | . | .
CCCN(CCC)CCCNC(=S)Nc1ccc2nc(N3CCN(CC)CC3)cc(C)c2c1 | -1 | -13 | 17 | -16 | -1 | 8% | 2%
O=C(c1cccs1)N1CCN(c2ccc(F)cc2)CC1 | -2 | -8 | 1 | 11 | -2 | . | .
C[C@@H]1NS(=O)(=O)[C@H]2C[C@@H]3C=C[C@]2(O3)[C@H]1OC(=O)Nc1ccc(C(F)(F)F)cc1[N+](=O)[O-] | -6 | -1 | 1 | 2 | -4 | 9% | 2%
Cn1c(C=O)c(C#CC(C)(C)O)c2ccccc21 | -7 | -14 | 0 | 4 | 2 | -4% | -4%
Cc1ccc(NC(=O)c2nc(S(=O)(=O)Cc3ccccc3C)ncc2Cl)cc1C | 34* | -12 | 0 | -2 | -6 | -19% | -10%
O=C(O)C[C@H]1c2ccc(C(F)(F)F)cc2S(=O)(=O)N1C1CCCCC1 | . | -2 | . | . | 2 | . | .
COc1cccc(CC(=O)OCc2csc(CC(=O)Nc3ccccc3C)n2)c1 | 16 | 12 | 1 | -2 | -1 | -1% | -3%
CCC(=O)N(CCC1(C(C)C)CCOC(C)(C)C1)Cc1ccco1 (stereo unspecified) | -18 | -10 | 1 | 1 | -2 | . | .
O=C1C(Nc2ccccc2)=C(N2CCCCC2)C(=O)c2ccccc21 | -18 | 19 | 0 | 3 | 7 | . | .
COCc1c(C(=O)N/N=C\c2cccs2)nnn1-c1nonc1N | 5 | -3 | 1 | 5 | -1 | . | .
CSCC[C@H](NC(=O)C1CCN(S(=O)(=O)c2ccc(C)cc2)CC1)C(=O)NC1CCS(=O)(=O)C1 (stereo partly specified) | 13 | -6 | 53* | -18 | -3 | -2% | -3%
COc1cccc(N2CCN(CC(=O)Nc3nnc(-c4ccccc4)s3)CC2)c1 | -12 | 0 | 0 | 3 | 0 | . | .
SMILES | D2 antag | D2 PAM-1 | D2 ag-1 | D2 PAM-2 | D2 ag-2 | D3 ag | D2 ag-3
COc1cccc(C(=O)N2CCN(CCCc3ccccc3)CC2)c1OC | 0 | -6 | 24 | -20 | 3 | . | .
CCOC(=O)N1CCC(Nc2c(NCCN3CCN(c4ccccc4F)CC3)c(=O)c2=O)CC1 | 24 | -11 | 43* | -9 | 2 | ? | 3%
Cc1onc(-c2c(Cl)cccc2Cl)c1C(=O)N1CCc2ccccc2C1 | 0 | -8 | 72* | -11 | -2 | -2% | -1%
Cc1ccccc1CN1CCN(C(C)C(=O)NNC(=O)c2ccc(F)cc2)CC1 (stereo unspecified) | 25 | -3 | 58* | -15 | 1 | -9% | 10%
CCN(CC)CCN(C)C1CCC(c2ccccc2)CC1 (stereo unspecified) | -7 | -16 | 46* | -18 | -2 | -5% | 3%
CN(Cc1cccs1)C(=O)CCNS(=O)(=O)c1ccc(Br)cc1 | -25 | 1 | 0 | 6 | 7 | -5% | 0%
COc1cc2c(cc1OC(C)=O)CCCCC2=O | . | -11 | . | . | -3 | . | .
O=C(CCCCCn1c(=S)[nH]c2ccc(N3CCOCC3)cc2c1=O)NCc1ccccc1 | 17 | 0 | -1 | -1 | -8 | . | .
O=c1[nH]nc(CNc2ccc(C(F)(F)F)cc2)c2ccccc12 | 0 | 1 | 1 | 7 | 6 | . | .
CCOc1ccc(S(=O)(=O)Nc2cccc(C(=O)N3CCN(c4cccc(OC)c4)CC3)c2)cc1 | . | -20 | . | . | ? | ? | 25%
CN(CC(=O)N1CCN(Cc2ccccc2)CC1)C(=O)Cc1cccc2ccccc12 | -15 | -15 | 37* | 0 | 0 | 0% | 7%
N/C(=N\OC(=O)c1ccccc1Br)c1cccc([N+](=O)[O-])c1 | -7 | ? | -1 | 8 | ? | . | .
O=C(CCN1CCN(c2ccccc2F)CC1)Nc1ccccc1Cl | 88* | -10 | 70* | -24 | -1 | -3% | 21%
C=C(C)C1CC=C(CN2CCC(C(=O)OCC)CC2)CC1 (stereo unspecified) | 72* | -4 | 60* | -22 | 10 | -3% | 20%
C/C(=N\NC(=O)COc1ccccc1)c1ccc(O)cc1 | -18 | -17 | -2 | -8 | -3 | . | .
COc1ccccc1NC(=O)c1cc([N+](=O)[O-])ccc1NCCN1C(=O)CCC1=O | -8 | -5 | 47* | -24 | -3 | -6% | -9%
